Bioassay records as filed in PubChem BioAssay.
HSF-1 act = increases HSF-1 driven luciferase reporter signal. NIH3T3-HGL HSF-1 luciferase reporter, MG132, 8 h; 100% = twice DMSO control signal. activation, % at 9 µM. actives 1.7% (n = 300,000). AID 504408;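 active = mean replicate activation of at least 50% with a set share of replicates each reaching 50%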;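 also: 0% = median of the neutral control wells and 100% = twice that signal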
AHR act = activators of human aryl hydrocarbon receptor; actives 2.5% (n = 320,000); activation, % at 5 µM; P35869; AHR-responsive luciferase reporter cells, luminescence; in the data active = activation above about 47%;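 also: 0% = vehicle wells and 100% = reference agonist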
Target sequence (P35869 whole entry, looked up): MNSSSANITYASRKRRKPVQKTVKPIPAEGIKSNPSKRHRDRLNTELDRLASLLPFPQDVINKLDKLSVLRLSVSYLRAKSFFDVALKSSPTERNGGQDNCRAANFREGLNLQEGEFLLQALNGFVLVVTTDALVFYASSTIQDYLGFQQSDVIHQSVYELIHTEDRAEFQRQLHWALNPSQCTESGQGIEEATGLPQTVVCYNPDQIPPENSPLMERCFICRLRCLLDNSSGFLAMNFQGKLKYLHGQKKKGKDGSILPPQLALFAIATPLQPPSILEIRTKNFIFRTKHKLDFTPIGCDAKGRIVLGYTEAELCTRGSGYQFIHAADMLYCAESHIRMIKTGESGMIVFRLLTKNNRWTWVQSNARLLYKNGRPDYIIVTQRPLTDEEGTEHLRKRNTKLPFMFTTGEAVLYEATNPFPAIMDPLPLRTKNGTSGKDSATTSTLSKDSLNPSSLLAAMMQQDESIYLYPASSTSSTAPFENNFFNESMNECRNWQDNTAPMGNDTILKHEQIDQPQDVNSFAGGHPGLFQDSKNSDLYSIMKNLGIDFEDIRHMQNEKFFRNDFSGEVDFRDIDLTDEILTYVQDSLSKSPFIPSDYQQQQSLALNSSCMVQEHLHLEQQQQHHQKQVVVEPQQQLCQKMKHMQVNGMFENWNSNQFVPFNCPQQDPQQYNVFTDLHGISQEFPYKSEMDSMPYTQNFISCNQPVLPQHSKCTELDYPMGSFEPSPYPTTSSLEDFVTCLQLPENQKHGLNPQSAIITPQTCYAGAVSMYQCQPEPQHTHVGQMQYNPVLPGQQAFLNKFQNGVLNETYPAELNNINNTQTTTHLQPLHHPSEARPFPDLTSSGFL
HSF1 inh = HSF1 inhibition | NIH3T3-HGL HSE-luciferase, MG132-induced, luminescence 8 h; hits give low values | activity change, negative = inhibition, % at 7.5 µM (by protocol) | actives 0.77% (n = 300,000) | AID 2098;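 active = more than half of replicate wells show activity change below -50%, luminescence cut by over half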;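 also: luciferase reports HSF-1 transcriptional activity via heat shock element; 0% = median of DMSO wells and -100% = zero luminescence signal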
GAA850 FXN act = activators of GAA850 frataxin (FXN) promoter | actives 0.56% (n = 360,000) | activation, % at 6 µM | HEK293 lucGAA850 FXN promoter luciferase reporter, 24 h; percent of 10 µM SAHA response;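 active = activation above the average of all compounds screened plus 3 SD, cutoff fixed separately per campaign, cut at about 7.5% in these data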;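 also: 0% = DMSO wells and 100% = 10 µM SAHA wells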
DAX1 inh = inhibits human nuclear receptor DAX1. P51843. actives 0.99% (n = 340,000). HEK293 Gal4-DAX1 luciferase reporter, luminescence. inhibition, % at 6.75 µM;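 active = inhibition above the mean over all tested compounds plus 3 SD, cut at about 4.2% in these data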;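 also: 0% = DAX1-transfected cells with DMSO and 100% = empty-vector control cells with DMSO; inhibition shows as a rise in luminescence from relieved DAX1 repression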
An asterisk follows results filed as active; . = no result shown. A selection: hits, their analogues and other compounds. The true share with any hit is near 5.4%.

SMILES	HSF-1 act	AHR act	HSF1 inh	GAA850 FXN act	DAX1 inh
C#CC(C)OC(=O)Nc1cnccc1C(F)(F)F (centres undefined)	-11.6	-0.7	-5.5	-1.1	1.3
COc1ccc(N(C(=O)c2snc(C(N)=O)c2N)C(C(=O)NC2CCCC2)c2cc(OC)ccc2OC)cc1 (centres undefined)	2.1	-2.2	3.9	2.0	-2.4
CCNc1nc(NCC)n2c(SCC(=O)N(CC)C3CCCCC3)nnc2n1	-29.2	2.5	-19.9	-0.2	-2.4
O=C(O)c1cccc2c1-c1ccccc1/C2=N\Nc1ccccc1	-22.5	10.7	-6.1	4.4	5.4*
CCN1C(=O)[C@H]2[C@@H](c3ccc(C(F)(F)F)cc3)N[C@]3(CCCN(Cc4ccc(F)cc4)C3=O)[C@H]2C1=O	.	.	.	-2.6	1.0
Cc1cc(C)c2ccc3c(C)c(C)nc3c2[nH]1	.	68.3*	.	1.1	0.1
N#CCc1nn(-c2ccccc2)c2ncnc(N)c12	-69.4	7.8	-59.7*	3.0	-1.9
Cc1ccc2cccc(NC(=S)NC(=O)c3ccnn3C)c2n1	17.4	54.7*	0.7	4.6	1.9
CC(=O)NNC(=O)CN1C(=O)/C(=C/c2ccccc2)SC1=S	-2.1	5.2	-2.2	0.6	0.2
O=C(/C=C/Nc1cccc(O)c1)c1ccccc1	2.1	0.4	10.4	-3.0	-2.0
O=C(/C=C/c1ccc2c(c1)OCO2)Nc1ccc(Cl)cn1	84.8*	8.8	35.9	3.1	0.3
Cc1ccc(S(=O)(=O)Nc2nc(C)cc(NCCN)n2)cc1	-3.0	13.8	-0.1	1.1	4.7*
Cc1ccc2c(c1)[C@@H]1[C@H](CO2)[C@H](c2ccccc2)[C@@]2(C)C(=O)N[C@H](C)C(=O)N12	.	0.2	.	0.1	0.4
CCOC(=O)c1sc(=S)n(-c2cc(F)ccc2F)c1N	.	5.1	.	0.3	-0.1
Clc1cccc(Cl)c1/C=N\Nc1nccs1	141.7*	12.8	135.7	0.9	0.6
COc1ccc(-c2csc(NCCc3nc4cc(C(=O)NCCCO)ccc4n3Cc3ccc(C)cc3)n2)cc1	0.8	7.3	-1.0	1.6	-1.7
CC(=O)c1ccc(NC(=S)NCc2cccnc2)cc1	-8.7	5.2	-3.6	1.1	6.1*
COc1ccc(Cc2nnc(-c3cccc(C)c3)o2)cc1OC	2.1	49.4*	2.8	1.4	-1.3
Cc1ccc(NC(=O)CCC(=O)Nc2ccc(C)cc2)cc1	-5.8	4.6	-7.5	-0.2	1.5
CCOc1cc(-c2nc(-c3ccc(C)nc3OCC)no2)cc(OCC)c1OCC	7.4	3.3	-4.0	0.2	1.3
Cc1ccccc1C(=O)NC[C@@H]1CCCN2CCCC[C@H]12	-64.3	2.3	-56.1*	2.6	4.5*
O=C(NCCS(=O)(=O)N1CCN(c2cccc(Cl)c2)CC1)c1ccc2c(c1)OCO2	6.4	-0.1	0.5	-0.1	-1.0
COCCC(=O)N1CCOCC1c1cc(C(=O)NCc2ccccc2)no1 (centres undefined)	.	.	.	-1.3	.
CC(=O)Nc1ccc(SCC(=O)c2cc(C)n(Cc3cccs3)c2C)cc1	-75.0	-12.1	-69.4*	-9.7	-0.1
S=C(N/N=C/c1ccc(Cl)cc1)N1CCOCC1	23.5	71.1*	4.1	6.5	1.4
SMILES	HSF-1 act	AHR act	HSF1 inh	GAA850 FXN act	DAX1 inh
CC1CCC/C(=N\NS(=O)(=O)c2ccccc2)C1 (centres undefined)	-16.7	14.1	-5.3	-0.8	0.2
O=S(=O)(Nc1ccccc1O)c1ccc(-c2ccccc2)cc1	65.3*	4.7	58.9	3.8	-0.7
O=C1Nc2ccccc2/C1=C/c1cccnc1	-0.8	12.8	-1.9	0.6	-0.7
Cc1cc(NC(=O)c2ccc(C)c(C)c2)no1	61.0*	-2.6	18.5	6.1	3.1
CN(C)c1ncnc2c1ncn2[C@H]1CN(Cc2ccco2)C[C@@H](CO)O1	.	.	.	-0.3	.
O=C1C=C(Nc2ccccc2)c2ccccc2C1=O	48.6	.	47.0	0.7	-0.2
COc1cc(OC)cc(C(=O)Nc2ccccc2N2CCOCC2)c1	-3.1	61.3*	-5.5	0.5	0.3
O=C(NCc1ccc(N2CCCC2=O)cc1)Nc1ccccc1	54.2*	-1.3	1.7	-0.5	-0.2
O=[N+]([O-])c1c(Nc2ccc(O)cc2)cc(Cl)c2nonc12	132.4*	1.0	121.7	-5.9	-1.0
S=C(NCc1cccnc1)Nc1ccc(Cl)cc1	1.5	-0.3	1.1	3.8	1.2
COc1ccc(CCn2c(S)nc3ccccc3c2=O)cc1	-2.8	67.7*	-2.6	1.9	0.6
COc1ccc(NC(=S)N2CCN(C(=O)c3ccco3)CC2)cc1OC	-14.6	.	-5.1	0.7	1.0
O=C(NC(=O)c1cccc(F)c1)OC[C@@H]1CCCN2CCCC[C@H]12	-83.6	-1.6	-77.7*	-0.2	0.1
Clc1ccc(Oc2nnnn2-c2ccccc2)cc1	4.5	-3.1	9.5	-1.3	-0.4
CCC(=O)c1cn(CC(=O)Nc2cc(C)ccc2C)c2ccccc12	6.1	1.7	-0.7	0.0	-0.3
CCOC(=O)c1c(C)n(C)c2cc(-c3cccc(C(F)(F)F)c3)c(O)cc12	12.5	49.3*	-3.8	2.4	-0.7
Cc1cccn2c(=O)c3cc(C(=O)NC4CCCC4)c(=N)n(CCCN4CCOCC4)c3nc12	8.7	11.4	-4.4	0.8	0.7
CCCCOC(=O)/C=C\C(=O)OCCCC	12.8	-1.3	2.8	1.4	6.9*
O=C(NCc1cccnc1)c1c(O)c2cccc3c2n(c1=O)CCC3	4.2	77.3*	2.0	2.6	0.1
Nc1cc(-c2ccccc2)ccc1O	4.0	22.2	4.6	-1.1	0.6
Cc1ccc(C(=O)N/N=C/c2c[nH]c3ccccc23)o1	14.6	20.5	-3.6	2.9	0.0
CCOc1cc(NC(=O)c2ccco2)c(OCC)cc1NC(=O)Cc1cccc(OC)c1	6.5	53.5*	-5.4	2.6	-1.3
Cc1nnc(N/N=C/c2c(Cl)cccc2Cl)n1N	17.1	12.5	17.2	0.1	-0.6
COc1ccccc1N1CCN(Cc2cc(=O)c(OCC(=O)NC3CCCC3)co2)CC1	4.6	-3.4	-5.8	-0.8	1.9
O=C(CCc1nnc(-c2ccc3c(c2)OCO3)o1)N1CCC(c2ccc(F)cc2)C1 (centres undefined)	26.5	3.7	14.3	2.6	5.0*
CC(C)CN(C(=O)COC(=O)c1nc(Cl)ccc1Cl)c1c(N)n(Cc2ccccc2)c(=O)[nH]c1=O	-10.5	-2.4	0.3	-0.9	0.9
Cc1[nH]c2ccccc2c1/C=N/NC(=O)c1ccc(N)cc1	0.7	19.4	-4.7	3.4	1.0
